The nature of assay [1]: Quantitative High-Throughput drug screen in 47 multiple myeloma cell lines against the NCATS MIPE library collection: RPMI8226_ATCC cell viability assay (AID 1919871). Note: nearly all actives have a fitted effect of over 30% in size. The note with it: RPMI8226 myeloma viability, CellTiter-Glo ATP luminescence, 48 h; series mostly up to 45.8 µM. In a few lines: (§1)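 500 cells/well per myeloma line exposed to pinned MIPE 4.0 compounds for 48 h at 37 °C, 5% CO2. Viability read as ATP by CellTiter-Glo luminescence, normalised to DMSO-only (100%) and media-only (0%) wells.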
(In general: Cellular ATP, detected with luciferase, serves as a proxy for viable cell number.)

Assay [2] is described as follows: Quantitative High-Throughput drug screen in 47 multiple myeloma cell lines against the NCATS MIPE library collection: OPM2_DSMZ cell viability assay (AID 1919872). Note: nearly all actives have a fitted effect of over 30% in size. The note with it: OPM2 myeloma viability, CellTiter-Glo ATP luminescence, 48 h; series mostly up to 45.8 µM. The gist of the method:
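Viability readout: CellTiter-Glo luminescence following 5 min room-temperature incubation with reagent. Prior exposure: 48 h, 37C, humidified 5% CO2, 500 cells per well.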

The nature of assay [3]: Quantitative High-Throughput drug screen in 47 multiple myeloma cell lines against the NCATS MIPE library collection: KMS11_JCRBsus cell viability assay (AID 1919873). Note: nearly all actives have a fitted effect of over 50% in size. The note with it: KMS11 myeloma viability, CellTiter-Glo ATP luminescence, 48 h; series mostly up to 45.8 µM. The gist of the method:
as §1

A short description of assay [4]: Quantitative High-Throughput drug screen in 47 multiple myeloma cell lines against the NCATS MIPE library collection: KMS28BM_JCRB cell viability assay (AID 1919874). Note: nearly all actives have a fitted effect of over 35% in size. The note with it: CellTiter-Glo ATP, 48 h; series mostly up to 45.8 µM. The gist of the method: as §1

SMILES strings stand for the structures. Records with an inconclusive call do not appear. Activity calls are given as the source filed them. Calls come from the whole dose curve; as a rule, active = well fitted cell-killing curve with a large enough effect; inconclusive = small, poorly fitted or top-dose-only effect, or effect the other way; inactive = no such curve, though single readings can be large or run the other way.
Potency is the fitted concentration of half-maximal effect.

Regarding `Cc1nnc(C(C)C)n1C1C[C@H]2CC[C@@H](C1)N2CC[C@H](NC(=O)C1CCC(F)(F)CC1)c1ccccc1` (stereo partly drawn), the Potency entry in assay [1], in assay [2], in assay [3] and in assay [4] was “inactive” each time.
On to `CC(C)=CC[C@@H](O)C1=CC(=O)c2c(O)ccc(O)c2C1=O`, for which the Potency is 1.87 µM (active) in assay [1], 1.32 µM (active) in assay [2], 1.18 µM (active) in assay [3] and 0.833 µM (active) in assay [4].
As for `Nc1ncnc2c1ncn2[C@@H]1O[C@@H](CO)[C@H](O)[C@H]1O`, the Potency entry in assay [1], in assay [2] and in assay [3] was “inactive” in each case.
As for `CC(=NNC(=S)N1CCC1)c1ccccn1`, the Potency in assay [1] is 0.0042 µM (active); in assay [2], 0.0074 µM (active); in assay [4] it was 0.0083 µM (active).
On the same counts, the results for `CC(C)(C)NC(=O)Nc1cccc(Nc2ncc(F)c(NC(C)(C)CO)n2)c1` are “inactive”, 16.6 µM (active) and “inactive”.
For the molecule `C[C@H](NC(=O)C(=O)Nc1ccccc1C(C)(C)C)C(=O)N[C@@H](CC(=O)O)C(=O)COc1c(F)c(F)cc(F)c1F`, in assay [1], the Potency is 14.8 µM (active). Moreover, the Potency entry in assay [4] was “inactive”.
Regarding `CC(C)(C)OC(=O)N[C@H]1CCCCCC=C[C@@H]2C[C@@]2(C(=O)NS(=O)(=O)C2CC2)NC(=O)[C@@H]2C[C@@H](OC(=O)N3Cc4cccc(F)c4C3)CN2C1=O`, the Potency result in assay [1], in assay [2] and in assay [4] was “inactive” each time.
As for `CC=CC(=O)N(CC)c1ccccc1C`, the Potency in assay [1] was 3.72 µM (active). For the same molecule, the Potency entry in assay [2], in assay [3] and in assay [4] was “inactive” each time.
`CC[C@H]1OC(=O)[C@H](C)C(=O)[C@H](C)[C@@H](O[C@H]2O[C@H](C)C[C@H](N(C)C)[C@@H]2O)[C@](C)(OC)C[C@@H](C)C(=O)[C@H](C)[C@H]2N(CCCCn3cnc(-c4cccnc4)c3)C(=O)O[C@]12C`: the Potency in assay [1] was 18.7 µM (active); in assay [3] it was 16.6 µM (active). Moreover, the Potency entry in assay [4] is “inactive”.
As for `CCC(=O)O[C@]1(C(=O)CO)CC[C@H]2[C@@H]3CCC4=CC(=O)CC[C@]4(C)[C@@H]3CC[C@@]21C`, the Potency entry in assay [1] and in assay [4] was “inactive” in each case. Further, the Potency in assay [3] was 0.209 µM (active).
Consider `O=C1NC(=O)C(=Cc2cccc(C(F)(F)F)c2)S1`, for which, in assay [1], the Potency is 7.43 µM (active). For the same molecule, the Potency entry in assay [2] and in assay [4] was “inactive” each time.
`CC(C)OC(=O)C(C)(C)Oc1ccc(C(=O)c2ccc(Cl)cc2)cc1`: the Potency in assay [1] was 18.7 µM (active). Further, in assay [4], the Potency result is “inactive”.
As for `COc1ccc(Cc2nccc3cc(OC)c(OC)cc23)cc1OC`, the Potency result in assay [1] is “inactive”. The values for the Potency in assay [2], in assay [3] and in assay [4] were 11.8 µM (active), 18.7 µM (active) and 20.9 µM (active), respectively.
As for `COC1CCC(N(C(=O)C2CCC(C)CC2)c2cc(C3=CCCCC3)sc2C(=O)O)CC1` (stereo not drawn), the Potency result in assay [1], in assay [2] and in assay [4] was “inactive” in each case.
For `CC=CC[C@@H](C)C(=O)[C@H]1C(=O)N[C@@H](C(C)C)C(=O)N(C)CC(=O)N(C)[C@@H](CC(C)C)C(=O)N[C@@H](C(C)C)C(=O)N(C)[C@@H](CC(C)C)C(=O)N[C@@H](C)C(=O)N[C@H](C)C(=O)N(C)[C@@H](CC(C)C)C(=O)N(C)[C@@H](CC(C)C)C(=O)N(C)[C@@H](C(C)C)C(=O)N1C`, the Potency is 13.2 µM (active) in assay [1] and 14.8 µM (active) in assay [3].
Consider `NC1CCC(Nc2nc(Nc3ccc(C(=O)N4CCCCC4)cc3)c3ncn(-c4cccc(F)c4)c3n2)CC1` (stereo not drawn), for which the Potency entry in assay [1], in assay [2], in assay [3] and in assay [4] was “inactive” each time.
`CCc1ccc(C=C2SC(=S)NC2=O)cc1`: the Potency result in assay [1], in assay [2] and in assay [4] was “inactive” throughout.

These data come from PubChem BioAssay (NCATS).
